Screening data deposited in PubChem BioAssay by The Scripps Research Institute Molecular Screening Center.
This is a sample that favours compounds with a hit; in the whole collection about 3.5% have one here.
MITF primary: inhibitors of human MITF. O75030. AlphaScreen MITF homodimerization, bead proximity signal. inhibition, % at 2.6 µM. 650,000 compounds, 0.91% hits. AID 1259374; in the data active = inhibition above about 50%;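 note: 0% = vehicle wells with protein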
FBW7 act: human FBW7 E3 ligase activation, primary screen | 650,000 compounds, 0.13% hits | normalized activity (activation), % at 26.1 µM | AID 1259310 | AlphaScreen FBW7–phospho-cyclin E peptide binding, activator screen; in the data active = normalized activity above about 1.9%;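 note: purified mutant Fbw7 with reduced substrate affinity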
GPR151 activ: activates the human receptor GPR151; PathHunter beta-arrestin GPR151 cells, luminescence; activation, % at 11.2 µM; 650,000 compounds, 1% hits; AID 1508602; in the data active = activation above about 4.9%;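 note: 0% = median of compound wells and 100% = cells with positive control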
Target sequence (Q8TDV0 whole entry, looked up): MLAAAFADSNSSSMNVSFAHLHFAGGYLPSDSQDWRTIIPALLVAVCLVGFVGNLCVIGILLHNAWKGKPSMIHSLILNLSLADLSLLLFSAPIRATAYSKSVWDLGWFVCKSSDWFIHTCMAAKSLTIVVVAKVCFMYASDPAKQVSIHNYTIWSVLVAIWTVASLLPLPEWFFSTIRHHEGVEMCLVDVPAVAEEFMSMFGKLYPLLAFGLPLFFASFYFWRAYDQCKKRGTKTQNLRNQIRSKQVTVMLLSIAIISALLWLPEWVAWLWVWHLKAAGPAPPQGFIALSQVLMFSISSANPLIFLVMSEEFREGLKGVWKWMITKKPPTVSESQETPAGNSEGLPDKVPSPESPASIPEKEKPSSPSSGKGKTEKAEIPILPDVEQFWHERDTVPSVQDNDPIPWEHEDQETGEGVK
TEAD-YAP inh: TEAD-YAP interaction inhibition | HEK-TIYL cells, TEAD-Gal4/YAP UAS-luciferase luminescence | inhibition, % at 9.12 µM | 640,000 compounds, 1.4% hits | AID 1259422; in the data active = inhibition above about 32%;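 note: 0% = median of test compound wells and 100% = reference inhibitor wells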
GPR151 confirm: human GPR151 activation, confirmation screen; shares compounds with GPR151 activ; GPR151 PathHunter beta-arrestin cells, luminescence, 90 min; % of EA-reagent control over plate median; activation, % at 11.2 µM; 6,700 tested, under 10 active;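 active = mean percent activation across replicates above the confirmation screen cutoff of 4.91%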
GPR119 counter: activates human GPR119 in a GPR151 counter-screen; shares compounds with GPR151 activ; GPR119 PathHunter beta-arrestin cells, luminescence, 90 min; 0 = compound-well median, 100 = enzyme-acceptor control; activation, % at 11.2 µM; 6,700 compounds, 0.3% hits;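 active = mean percent activation in the counterscreen above 29.09%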;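 note: counterscreen on off-target GPR119 to flag nonselective hits from the GPR151 activator screen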
An asterisk follows results filed as active; . = no result given; ! = repeats disagree.

SMILES | MITF primary | FBW7 act | GPR151 activ | TEAD-YAP inh | GPR151 confirm | GPR119 counter
N#CC1=C(N)OC(c2ccccc2)=C(n2cnc([N+](=O)[O-])c2)C1c1cccnc1 (stereo unspecified) | -5 | 0 | 8.2* | 2 | -1 | -4
OCc1ccccc1OCc1cccc2ccccc12 | 6 | 0 | 5.3* | -16 | 0 | 8
CC(=O)c1ccc(NC(=S)NCC2CCCO2)cc1 (stereo unspecified) | -9 | 0 | 5.4* | -28 | 0 | 5
COc1ccc(Cl)cc1NC(=O)N(C)Cc1c(C)nn(C)c1C | -15 | 1 | 9.6* | -21 | 1 | -2
CN(CC(=O)O)C(=O)c1ccccc1[N+](=O)[O-] | -4 | 0 | 2 | -7 | . | .
COC(=O)[C@@H]1CCCN1Cc1ccc2c(c1)CN(Cc1c[nH]c3ccccc13)CCO2 | 9 | 0 | 6.9* | -4 | 0 | 1
CC1=CC(C)(C)N(C(=O)Nc2ccc(Cl)cc2)c2ccc(C)cc21 | 7 | 0 | -1 | -11 | . | .
COc1cccc(OC)c1C(=O)Nc1ccc(Br)cn1 | -11 | 0 | 15* | -7 | -1 | 4
CC(C)c1csc(CN2CCCC(CNC(=O)c3cccs3)C2)n1 (stereo unspecified) | 6 | 0 | 6.1* | 24 | 1 | -7
CCCN(CC(=O)Nc1ccccc1C)C(=O)CCl | 3 | 0 | 8.4* | 72* | 0 | -1
CCCN1CCN(CCCNC(=O)C2CCCN2c2nnc(N3CCCC3=O)s2)CC1 (stereo unspecified) | 2 | 0 | 1 | -5 | . | .
CC(C)(C)c1ccc(OCC(O)CS(=O)Cc2ccccc2)cc1 (stereo unspecified) | 1 | 0 | 5.4* | 0 | 0 | 6
COc1ccc(/C=C2/N=C(c3cccc([N+](=O)[O-])c3)OC2=O)c(OC)c1OC | 16 | 0 | 0 | 6 | . | .
CCCCn1nnnc1SCC(=O)Nc1cccc(C)c1 | 21 | 0 | 0 | -7 | . | .
Cc1cc(C)cc(NC(=O)Cn2ncc3c2-c2ccccc2OC3)c1 | -6 | 0 | 2 | 0 | . | .
COc1cccc2c1OC1(CCCCC1)N1N=C(c3ccc(C)o3)CC21 (stereo unspecified) | -3 | 0 | -1 | 28 | . | .
COc1nc2ccc(Br)cc2cc1[C@@H](c1ccccc1)[C@@](O)(CCN(C)C)c1cccc2ccccc12 | . | . | 7.5* | . | 0 | 2
C=Cc1ccc(Cn2c(C(=O)OC)c(NC(C)=O)c3c(C)c(C)sc32)cc1 | -2 | 0 | 5.4* | -2 | 0 | -15
O=c1c2ccccc2nc(SCc2ccncc2)n1CC1CCCO1 (stereo unspecified) | -2 | 0 | 6.2* | 5 | 1 | 16
C=C(C)C(=O)Nc1sc(C)c(-c2ccccc2)c1C(N)=O | 12 | 0 | 1 | -15 | . | .
N#C/C(=C\c1cccc([N+](=O)[O-])c1)C(N)=O | 2 | 0 | 5.7* | -3 | 0 | 3
COc1cccc2ccc(CN3CCN(C4CCN(C(C)C)CC4)C(CCO)C3)nc12 (stereo unspecified) | -2 | 0 | 9.0* | -3 | -1 | -2
CC(C)c1ccc(NC(=O)C2C3C=CC4(O3)C2C(=O)N(CCCN2CCN(C)CC2)C4C(=O)NC2CCCCC2)cc1 (stereo unspecified) | -13 | 0 | 0 | -14 | . | .
COc1cc(N2CCOCC2)ccc1Nc1ncc(Cl)c(Nc2ccccc2C(=O)NC2CC2)n1 | 2 | 0 | 0 | 12 | . | .
c1csc(Cn2nnnc2CN2CCN(C3CCCC3)CC2)c1 | 12 | 0 | 0 | 6 | . | .
SMILES | MITF primary | FBW7 act | GPR151 activ | TEAD-YAP inh | GPR151 confirm | GPR119 counter
CCN1CCCC1CNC(=O)CN1C(=O)/C(=C/c2ccccc2F)Sc2ccccc21 (stereo unspecified) | 4 | 0 | -1 | 4 | . | .
Cc1ccc(C(=O)Nc2ccc(NC(=O)c3ccccc3N)cc2)cc1 | -1 | 1 | 5.3* | -8 | 1 | 12
O=C(Nc1nc2ccccc2[nH]1)c1cccc(I)c1 | -10 | 0 | 0 | -43 | . | .
CCn1c(-c2cccc(Cl)c2)n[nH]c1=S | 12 | 0 | -1 | 5 | . | .
O=C(CSc1cccc[n+]1[O-])Nc1ccc(S(=O)(=O)N2CCCC2)cc1 | -10 | 0 | 6.4* | 3 | 0 | -2
CCOc1cc(CC(=O)N[C@@H](CC(C)C)c2ccccc2N2CCCCC2)ccc1C(=O)O | -4 | 0 | 7.1*! | 5 | 0 | 12
COc1cc(OC)nc(CSCC(=O)N2CCN(CC(=O)N3CCOCC3)CC2)n1 | 8 | 0 | 5.2* | 1 | 0 | -12
CCOC(=O)CCNC(=O)N1CCC(CO)(Cc2ccccc2C(F)(F)F)CC1 | -22 | 0 | 1 | -4 | . | .
Cn1c(=O)c2c(nc(Cl)n2CC(=O)NCc2ccccc2)n(C)c1=O | 15 | 0 | 6.5* | 12 | 0 | 7
CC1=C(C(N)=O)C(c2ccccc2)N=C(SCc2ccc(F)cc2)N1 (stereo unspecified) | -7 | 0 | -1 | -4 | . | .
CCOC(=O)c1nccn1Cc1ccccc1Cl | 7 | 0 | 9.4* | -11 | -1 | -6
Cc1ccccc1-n1nc2c(c1NC(=O)COc1ccc(Cl)cc1Cl)CS(=O)(=O)C2 | 7 | 0 | 8.8* | -2 | 0 | 8
Cc1oc(-c2cccc(Cl)c2)nc1COC(=O)c1nnn(-c2cccc(F)c2)c1C | -12 | 0 | 6.0* | -1 | -1 | -12
COc1ccc(C(=O)N2N=C(C(C)(C)C)CC2(O)C(F)(F)F)cc1 (stereo unspecified) | 11 | 0 | 0 | -3 | . | .
OC(COc1cccc2ccccc12)CN1CCNCC1 (stereo unspecified) | 4 | 1 | 12* | 14 | 1 | 8
Cc1cc(-c2cn3c(C)c(C)nnc3n2)ccc1NC(=O)CCn1cncn1 | -6 | 0 | 0 | -26 | . | .
COCCn1c(C)cc(C2=NNC(=Nc3ccccc3)SC2)c1C | -4 | 0 | 11* | 57* | 1 | 2
COc1ccc(CCNC(=O)c2sc3nc(C)nc(N4CCCCC4)c3c2C)cc1OC | 0 | 0 | 25* | -3 | 1 | -1
COc1ccc(NC2CC(=O)N(c3ccc(Cl)c(C(F)(F)F)c3)C2=O)cc1 (stereo unspecified) | 3 | 0 | 6.0* | 15 | 0 | -8
C=CCc1ccccc1OCCN1CCCC1 | 26 | 0 | 0 | 8 | . | .
O=C(Nc1ccc2c(c1)CN(C1CSCCSC1)CC2)c1ccncc1 | -11 | 0 | 5.3* | -27 | 0 | 7
CCOC(=O)/C=C/c1ccco1 | 14 | 0 | 0 | -3 | . | .
O=C(Nc1ccc(F)cc1)C(=S)N1CCCCC1 | 11 | 1 | -1 | 2 | . | .
COc1ccc(CCNc2nc(-c3c(C)nn(C)c3C)nc3c2ncn3-c2ccsc2)cc1 | 5 | 0 | 3 | -6 | . | .
